Rows were chosen to be rich in hits. Some 7.8% of all compounds tested hit in one or more screens of this group.
MARV entry inh: inhibitors of Marburg virus binding or cell entry. Marburg virus pseudotyped entry inhibition, cell reporter. Potency, µM (doses to about 37.8 µM), without a hit: at the top dose activity change, negative = inhibition, usual class: inhibitors. 300,000 compounds, 1.8% hits. AID 540276; calls by dose curve; tested in HEK293 cells; note: potency is the fitted concentration of half-maximal effect
Vaccinia mCherry: vaccinia inhibition (mCherry reporter). Vaccinia virus mCherry reporter infection, fluorescence. Potency, µM (highest dose often 36.5 µM), for the others: top-dose activity change, negative = inhibition, hits mostly inhibitors. 310,000 compounds, 0.63% hits. AID 720579; calls by dose curve; tested in A549 cells; note: potency is the fitted concentration of half-maximal effect; nearly all actives have a fitted effect of over 35% in size
LASV entry inh: Lassa virus entry inhibition; Lassa virus pseudotype entry inhibition, cell reporter; Potency, µM (highest dose often 37.9 µM), for the others: top-dose activity change, negative = inhibition, usual class: inhibitors; 300,000 compounds, 1.2% hits; AID 540256; calls by dose curve; tested in HEK293 cells; note: potency is the fitted concentration of half-maximal effect; nearly all actives have a fitted effect of over 50% in size
HCMV antiviral: inhibitors of human cytomegalovirus | HFF cells, HCMV-luciferase reporter, 72 h; hits give low values | activity change, negative = inhibition, % at 57.5 µM | 410,000 compounds, 4.5% hits | AID 1259415; in the data active = activity change below about -60%; inconclusive = no clear call, values can overlap the other calls; inactive = above about -39%
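Luciferase read-out from HCMV-luciferase-infected HFFs (MOI 1 PFU/cell) 72 h post infection at 37C; compounds added after 16 h cell attachment; activity normalized between buffer-only basal and Salinomycin (10uM) inhibitor controls.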
HCV inhibitor: HCV inhibition. Huh7.5.1 HCVcc-Cre infection, luciferase reporter, 44 h. Potency, µM (series often up to 41.8 µM), without a hit: at the highest dose activity change, negative = inhibition, usual class: inhibitors. 340,000 compounds, 3.4% hits; active = well fitted inhibition curve with a large enough effect; inconclusive = small, poorly fitted or top-dose-only effect, or another doubt; inactive = no such curve, though single readings can be large or run the other way; note: potency is the fitted concentration of half-maximal effect
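After 44 h co-culture of compound, cells and HCVcc-Cre (~0.5 moi), substrate is added for 15 min at room temperature and luciferase measured over 15 sec. Cells were seeded at 1,000/well and pre-cultured 4 h.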
Vaccinia Venus: vaccinia inhibition (Venus reporter) | 330,000 compounds, 0.46% hits | Potency, µM (highest dose often 36.5 µM), inactives show at the highest dose activity change, negative = inhibition, actives largely listed as inhibitors | AID 720580 | Vaccinia virus Venus reporter expression, fluorescence; calls by dose curve; tested in A549 cells; note: potency is the fitted concentration of half-maximal effect; nearly all actives have a fitted effect of over 30% in size
* hit, by the source's call; i = inactive; ? = inconclusive; / = no result shown; ! = not active in a repeat; [ ] = remark or other dose. % is set by controls: 0 for no effect and ±100 for the full control effect.

SMILES | MARV entry inh | Vaccinia mCherry | LASV entry inh | HCMV antiviral | HCV inhibitor | Vaccinia Venus
Cc1ccc(Cl)cc1N1CCN(C(=O)C2CCN(S(=O)(=O)c3cnc[nH]3)CC2)CC1 | -28.1%[46.1 µM] | -16.3% | 2.2% | 1.9 | 4.0% | -2.3%
Cc1nnc(SCC(=O)c2c(N)n(Cc3ccccc3)c(=O)n(C)c2=O)n1C | 2.2%[46.1 µM] | -17.5% | -9.3%[46.1 µM] | -33.1 | 12.7% | -4.6%
O=C(N/N=C/c1ccc(O)cc1O)/C(=C/c1ccccc1)CCO | ? | 11.2µM* | ? | -18.4 | ? | ?
Cc1ccc(C(=O)N2C3=C(CCCC3)C(=O)NC23CCCCC3)cc1 | ? | 0.1% | 2.5% | -19.8 | 9.4% | -7.1%
COC(=O)c1ccc(NC(=O)NCCn2nnc3cc(S(=O)(=O)N(C)C)ccc32)cc1 | / | -1.0% | 5.0%[46.1 µM] | 8.0 | / | -5.5%
O=C(N/N=C\c1c(O)ccc2ccccc12)c1ccc(Cn2cccn2)o1 | 5.8µM* | 4.47µM* | 13µM* | -99.3* | ? | ?
Cc1ccc(-c2nnc(Nc3ccc(Cl)c(Cl)c3)c3ccccc23)cc1S(=O)(=O)NCCO | / | ? | ? | -90.5* | / | -28.2%
CC(C)C(=O)NCCc1nc(-c2ccccc2Cl)no1 | / | -13.5% | / | -60.0* | 3.3% | -10.5%
COc1ccc(CCNC(=O)c2ccc(Cl)c(S(=O)(=O)N(C)c3ccccc3)c2)cc1 | ? | -21.8% | ? | -67.9* | 3.55µM* | ?
CCC(=O)c1c(NC)cc(C)oc1=O | 15.8%[46.1 µM] | 9.6% | 4.3% | 0.0 | 26.3% | -9.0%
CC1CC(C)CN(c2ncc3c(n2)CC(c2ccccc2)CC3=O)C1 (stereo not given) | -15.2% | / | 2.82µM* | 1.1 | 22.3% | -15.3%
CCOc1ccc(-c2ccc(/C=C3/C(=N)N4C=CSC4=NC3=O)o2)c([N+](=O)[O-])c1 | -18.4% | i | 0.7% | 18.4 | 11.2µM* | -3.1%
CC(C)c1ccc(NC(=O)Cn2cc(S(=O)(=O)N3CCN(c4ccccc4F)CC3)c3ccccc3c2=O)cc1 | -13.9%[46.1 µM] | -3.8% | -3.3%[46.1 µM] | 8.3 | / | -7.6%
CCCN1CNc2c(c(=O)[nH]c(=S)n2CCc2cc(Cl)ccc2Cl)C1 | / | -8.9% | / | / | / | -23.7%
CC(=O)c1ccc(OCC(O)CN(C)CCOc2ccc(Br)cc2)cc1 (stereo not given) | 8.91µM* | -9.3% | ? | -16.4 | -27.5% | -11.2%
COc1ccc(-c2c(C)nn3c(N)c(-c4ccccc4)cnc23)cc1OC | / | / | / | 2.7 | 12.6µM* | /
CCn1c(N2CCN(S(=O)(=O)c3ccc(OC)cc3)CC2)nc2ccccc21 | ? | i | 8.91µM* | -38.9 | 10µM* | -26.4%
C[N+]12CCC(CC1)[C@H](OC(=O)C(O)(c1ccccc1)c1ccccc1)C2 | 14.2% | / | / | / | / | /
O=C(c1ccccc1)C(c1ccccc1)c1ccccc1 | / | -10.3% | / | ? | -20.2% | -6.1%
COc1cc(OC)cc(C(=O)Nc2ccc3nc(N4CCC(C)CC4)cc(C)c3c2)c1 | ? | -26.8% | -23.8%[46.1 µM] | -21.9 | / | -16.1%
Cc1c(Cl)cccc1NS(=O)(=O)c1ccccc1 | 3.3% | -3.8% | 20.7% | -9.8 | 4.9% | -15.7%
OCCN1CCN(CCCN2c3ccccc3Sc3ccc(C(F)(F)F)cc32)CC1 | 13µM* | -14.9% | 7.3µM* | -15.7 | ? | ?
O=C1CN(S(=O)(=O)Cc2ccccc2)C[C@H]2[C@H](c3ccc(Br)cc3)[C@H](CO)N12 | / | / | / | -0.8 | / | /
CN(Cc1ccccc1)Cc1nc2c(c(=O)n(C)c(=O)n2C)n1CCc1ccccc1 | ? | -10.6% | 14.2% | -39.2 | 35.5µM* | -12.5%
CCCCNC(=O)C(C)N(CCN(C)C)C(=O)CCCN1C(=O)NC(c2ccc([N+](=O)[O-])cc2)C(C(=O)OCc2ccccc2)=C1C (stereo not given) | / | ? | / | / | 22.4µM* | ?
SMILES | MARV entry inh | Vaccinia mCherry | LASV entry inh | HCMV antiviral | HCV inhibitor | Vaccinia Venus
CCOc1ccc(Cn2c(O)cc(=O)[nH]c2=O)cc1 | -2.1% | ? | 17.8% | -7.5 | -29.6% | -20.3%
O=C(NCCC1=CCCCC1)c1cc(COc2ccc(F)cc2Cl)on1 | / | / | / | -19.6 | ? | /
Cc1cc(Nc2ccc(Cl)cc2)nc(NCc2ccccc2)n1 | ? | 11.2µM* | ? | -31.3 | ? | ?
COc1cccc2c1CCC1=CC(=O)CC[C@@]12C | / | -16.3% | / | / | / | -6.3%
N=C(N)SCc1cn(-c2ccccc2)nc1-c1ccc(Br)cc1 | ? | 11.2µM* | ? | -87.1* | ? | ?
CCOC(=O)Cc1ccc(NC(=O)c2ccc([N+](=O)[O-])cc2)cc1 | -19.1% | / | -19.8% | -33.1 | -10.8% | /
COCCN(CCOC)C(=S)Nc1ccccc1 | -6.6% | -12.0% | 0.6%[46.1 µM] | -15.6 | 1.78µM* | -16.7%
O=c1[nH]c(=O)n(Cc2ccc(Oc3ccccc3)cc2)cc1Br | / | / | / | -36.5 | / | /
O=c1cc(-c2ccccc2)[nH]c2ccccc12 | ? | ? | -5.6% | -76.3* | -26.5% | ?
Cc1nc2ccc(C(=O)NCC3CCC4(CCN(Cc5cccnc5)CC4)O3)cc2nc1C (stereo not given) | / | -11.3% | / | / | / | 3.7%
O=[N+]([O-])c1ccc(/C=N/Nc2nc(N3CCCCC3)nc(N3CCCCC3)n2)o1 | 20.6µM* | / | ? | -30.1 | 14.1µM* | /
Cc1ccccc1OCC(=O)Nc1ccc2nc(SCC(=O)N3CCOCC3)sc2c1 | -19.6%[46.1 µM] | -3.2% | 6.7%[46.1 µM] | -78.2* | / | -5.8%
O=C1c2[nH]nc(-c3ccccc3O)c2C(c2ccc(F)cc2)N1Cc1ccco1 (stereo not given) | ? | / | 8.2µM* | -34.9 | -1.3% | /
C[C@@H]1Cc2ccccc2N1NC(=O)c1ccc(Cl)c(S(N)(=O)=O)c1 | 5.0% | / | / | / | / | /
COc1cc(C(=O)c2cc3c(cc2C)OCO3)cc(OC)c1OC | / | -0.9% | / | -67.8* | / | ?
CCN(CC)CCCNC(=O)c1oc2c(c1C)-c1nn(Cc3ccc(Cl)cc3)cc1CC2 | / | -26.1% | -19.2%[46.1 µM] | -96.6* | / | -15.8%
COc1cc(OC)c(C2=Nc3ccc(Br)cc3C(c3ccccc3)N2CC(=O)NN)cc1OC (stereo not given) | / | / | / | -67.6* | -5.6% | /
C#CCOCCOCCOCCNc1nc(N2CCN(C(=O)CCCCCCCCCCNC(=O)[C@H]([C@@H](C)CC)n3cc(CCCCCN)nn3)CC2)nc(N2CCN(C(=O)CCCCCCCCCCNC(=O)[C@@H]([C@H](C)CC)n3cc(CCCCCN)nn3)CC2)n1 | / | / | / | / | -9.7% | /
O=c1[nH][nH]c(-c2ccccc2O)c1C(C[N+](=O)[O-])c1ccc(Br)cc1 (stereo not given) | ? | -28.8% | ? | ? | ? | -15.2%
O=C(CSc1ccc2nnc(-c3ccc(Cl)cc3)n2n1)N1CCCc2ccccc21 | -6.1% | -13.6% | 18.1% | -33.5 | -2.9% | -6.9%
C=CCn1c(SCc2ccc(C(=O)Nc3nccs3)cc2)nnc1-c1ccc(C)c(Cl)c1 | ? | ? | 11.2µM* | -94.3* | 8.91µM* | ?
O=C(NCc1ccccc1)c1nc(S(=O)(=O)Cc2ccccc2)ncc1Cl | -7.4%[46.1 µM] | -20.6% | ? | -77.6* | -25.2% | -20.0%
O=C(Oc1c(CN2CCOCC2)cc(Cl)c2cccnc12)c1ccccc1Br | / | / | / | -67.2* | ? | /
Cc1cccc(NC(=O)c2nc[nH]c2C(=O)NCc2ccccc2)c1 | / | -15.8% | / | -60.5* | ? | ?
O=C(CN(Cc1ccccc1F)C(=O)c1csnn1)NCc1ccc2c(c1)OCO2 | -8.1%[46.1 µM] | -11.9% | 2.82µM* | -15.7 | -3.2% | -13.4%
O=C(NCc1ccccn1)c1ccc(Cl)c(S(=O)(=O)N2CCCCCC2)c1 | ? | ? | -11.5% | 22.4 | 11.2µM* | -22.3%
